Each structure is given as a SMILES string. Records with an inconclusive call do not appear. Active and inactive are the calls of the source. Calls come from the whole dose curve; as a rule, active = well fitted activation curve with a large enough effect; inconclusive = small, poorly fitted or top-dose-only effect; inactive = no such curve, though single readings can be large or run the other way.

In PubChem BioAssay (NCATS) one finds activation data, which are given here for twelve compounds.

Sequence of Cellular tumor antigen p53 (Homo sapiens) (P04637 whole entry, looked up): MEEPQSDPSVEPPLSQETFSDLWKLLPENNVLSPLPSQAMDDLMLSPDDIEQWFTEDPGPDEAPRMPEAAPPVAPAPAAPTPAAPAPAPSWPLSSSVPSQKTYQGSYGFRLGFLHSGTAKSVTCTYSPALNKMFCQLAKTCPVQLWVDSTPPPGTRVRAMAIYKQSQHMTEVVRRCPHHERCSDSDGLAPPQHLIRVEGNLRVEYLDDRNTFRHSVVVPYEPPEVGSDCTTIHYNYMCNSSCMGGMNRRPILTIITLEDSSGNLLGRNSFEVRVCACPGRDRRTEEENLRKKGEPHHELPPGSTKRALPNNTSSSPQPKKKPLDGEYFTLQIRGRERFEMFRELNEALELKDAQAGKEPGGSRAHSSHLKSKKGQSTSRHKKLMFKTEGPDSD

This test has as its target Cellular tumor antigen p53 (Homo sapiens) (UniProt P04637). Kind of test: Primary qHTS for small molecule compounds that upregulate eGFP-tagged delta133p53alpha (in N-terminal) cells. (AID 2060322).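 Note: series mostly up to about 56 µM; 0% = DMSO vehicle and 100% = reference activator; nearly all actives have a fitted effect of over 75% in size.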 The conditions noted are these: NCI-H358 eGFP-delta133p53alpha fluorescence, 24 h; activation: stronger effect = higher value. In a few lines: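 NCI-H358 cells pre-induced 24 h with 10 ng/ml doxycycline to express N-terminal eGFP-delta133p53alpha, then dosed 24 h at 37C without doxycycline; fixed, Hoechst-stained, GFP intensity by laser scanning cytometry, normalized to DMSO (0%) and 57.5 uM 5-azacytidine (100%).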
A general note: In qHTS, concentration-response curves come from the screen itself.
`O=C(Nc1cccc2cccnc12)c1ccc(N2C(=O)[C@@H]3C4C=CC(C4)[C@@H]3C2=O)cc1`: the activation was 2.33% (inactive).
With `C=C1C[C@@]23CC[C@@H]4[C@](C)(C(=O)O)CCC[C@@]4(C)C2=CC[C@H]1C3` the figure was 0.763% (inactive); with `C=CC(C)(O)C(O)CC1C(C)(O)C(O)C(O)C2C(C)(C)CCCC21C` (configuration not stated), -20.6% (inactive); with `Cc1ccc(Sc2cncc3sc(C(N)=O)cc23)cc1`, -17.7% (inactive).
The value for `COc1cc2c(cc1O)CC(O)(CO)C(CO)C2c1ccc(OC2OC(CO)C(O)C(O)C2O)c(OC)c1` (configuration not stated) was -31.3% (inactive); that for `C[C@@H]1O[C@@H](OC(=O)Cc2ccccc2)[C@H](O)[C@H](O)[C@H]1O` was 17% (inactive); that for `CC1CCC2C(C)(C)C(O)CCC2(C)C12Cc1c(O)cc3c(c1O2)CN=C3N` (configuration not stated) was 12.5% (inactive).
With `CS/C=C/C(=O)O[C@@H]1CCC2=CC(=O)C(=C(C)C)C[C@]2(C)[C@H]1C` the figure was -1.79% (inactive); with `C/C(=C\CCC(C)CCO)C(=O)O[C@@H]1[C@@H](O)[C@H](OC2OC=C(C(=O)O)C3CCC(C)(O)C23)O[C@H](CO)[C@H]1O` (some centres not stated), 13.4% (inactive); with `CCC[C@@H]1O[C@@H]2C[C@H]3[C@@H]4CCC5=CC(=O)C=C[C@]5(C)[C@H]4[C@@H](O)C[C@]3(C)[C@]2(C(=O)CO)O1`, 6.33% (inactive).
In the case of `C/C=C(\C)C(=O)OC1C(C)C2(O)C3C=C(C)C(=O)C3CC(CO)=CC2C2C(C)(C)C12OC(C)=O` (configuration not stated), the activation was -19.8% (inactive).
Take `CC(=O)O[C@@H]1[C@H](O)[C@@H](O[C@@H]2O[C@@H](C)[C@H](O[C@@H]3OC[C@@H](O)[C@H](O[C@@H]4OC[C@@H](O)[C@H](O)[C@H]4O)[C@H]3O)[C@@H](O[C@@H]3O[C@H](CO)[C@@H](O)[C@H](O)[C@H]3O)[C@H]2O)[C@H](OC(=O)[C@]23CCC(C)(C)C[C@H]2C2=CCC4[C@@]5(C)CC[C@H](O[C@@H]6O[C@H](C(=O)O)[C@@H](O)[C@H](O[C@@H]7OC[C@@H](O)[C@H](O)[C@H]7O)[C@H]6O[C@@H]6O[C@H](CO)[C@H](O)[C@H](O)[C@H]6O)[C@@](C)(C=O)C5CC[C@@]4(C)[C@]2(C)CC3)O[C@@H]1C` (some centres not stated): the activation was -9.16% (inactive).
